# Experimental data as given in the supplement of paper PMC11060735.
# “And” between values parts separate entries of the source, which are not always exact repeats. Equal values may be shown once. Where a name gives a salt, the structure may show the parent alone. ± gives the standard deviation of the averaged measurements. In all, about 1,800 compounds were measured (“GFP- (p16Ink4a-) cell count relative to negative-control wells”: median about 0.99, lowest 2% from about 0.5 on). Shown is part of a subset that was picked to be rich in the lowest values.
# Tested on: mouse p16Ink4a+/- lung fibroblasts (INKBRITE, bleomycin-injured)
# Assay: GFP- (p16Ink4a-) cell count relative to negative-control wells (fold of vehicle); higher = more p16Ink4a- cells surviving
# Conditions: 1 µM; 3 days
row,SMILES,GFP-
1,N[C@H]1C[C@@H]1c1ccc(-c2cccc(O)c2)cc1,1.01 ± 0.044
2,COc1ccc(CNc2nc(N3CCC[C@H]3CO)ncc2C(=O)NCc2ncccn2)cc1Cl [Avanafil],1.06
3,Nc1ccccc1NC(=O)c1ccc(CNC(=O)OCc2cccnc2)cc1 [Entinostat],0.641 ± 0.022
4,CCCCN1CCCCC1C(=O)Nc1c(C)cccc1C (stereo not drawn) [Bupivacaine],1.13
5,COc1cc2nccc(Oc3ccc(NC(=O)C4(C(=O)Nc5ccc(F)cc5)CC4)cc3)c2cc1OC [Cabozantinib],0.824
6,C[C@H](NCc1ccc(OCc2cccc(F)c2)cc1)C(N)=O [Safinamide],1.06
7,CS(=O)(=O)OCCCCOS(C)(=O)=O [Busulfan],0.83
8,Cc1ccc(NC(=O)C2(c3ccc4c(c3)OC(F)(F)O4)CC2)nc1-c1cccc(C(=O)O)c1 [Lumacaftor],0.94
9,CN(NC(=O)CC(=O)NN(C)C(=S)c1ccccc1)C(=S)c1ccccc1 [Elesclomol],0.277
10,CS(=O)(=O)N1CCN(Cc2cc3nc(-c4cccc5[nH]ncc45)nc(N4CCOCC4)c3s2)CC1,0.676
11,CC(C(=O)O)c1ccc2c(c1)Cc1cccnc1O2 (stereo not drawn) [Pranoprofen],1.17
12,Cc1[nH]c(/C=C2\C(=O)Nc3ccccc32)c(C)c1CCC(=O)O [Orantinib],1.09
13,O=c1cc(-c2ccccc2)oc2cc(O)cc(O)c12 [Chrysin],0.996
14,CCOC(=O)[C@H](CCc1ccccc1)N[C@@H](C)C(=O)N1CCC[C@H]1C(=O)O [Enalapril],1
15,C=CCc1cccc(/C=N/NC(=O)CN2CCN(Cc3ccccc3)CC2)c1O,0.654
16,Cc1[nH]c2ccccc2c1CCNCc1ccc(/C=C/C(=O)NO)cc1 [Panobinostat],0.50294 ± 0.0002
17,CC(C)N(CCC(=O)c1ccc2ccccc2c1)Cc1ccccc1,0.897 ± 0.031
18,C#Cc1cccc(Nc2ncnc3cc4c(cc23)OCCOCCOCCO4)c1 [Icotinib],0.916
19,CC1(C)SC2C(NC(=O)[C@H](NC(=O)N3CCNC3=O)c3ccccc3)C(=O)N2C1C(=O)O (stereo partly drawn) [Azlocillin sodium salt],0.956
20,CC[C@H]1OC(=O)[C@H](C)[C@@H](O[C@H]2C[C@@](C)(OC)[C@@H](O)[C@H](C)O2)[C@H](C)[C@@H](O[C@@H]2O[C@H](C)C[C@H](N(C)C)[C@H]2O)[C@](C)(O)C[C@@H](C)/C(=N/OCOCCOC)[C@H](C)[C@@H](O)[C@]1(C)O [Roxithromycin],0.988
21,CCOc1ccc(Cc2cc([C@@H]3O[C@H](CO)[C@@H](O)[C@H](O)[C@H]3O)ccc2Cl)cc1 [Dapagliflozin],1.12
22,O=C(/C=C/c1ccc(CN(CCO)CCc2c[nH]c3ccccc23)cc1)NO [Dacinostat],0.556 ± 0.066
23,Cc1cc(NS(=O)(=O)c2ccc(N)cc2)no1 [Sulfamethoxazole],0.967
24,Clc1ccc(Nc2nnc(Cc3ccncc3)c3ccccc23)cc1 [Vatalanib],0.918
25,Cc1[nH]c(/C=C2\C(=O)Nc3ccc(S(=O)(=O)N(C)c4cccc(Cl)c4)cc32)c(C)c1C(=O)N1CCN(C)CC1,0.704

row,SMILES,GFP-
1,CCOC(=O)[C@H](CCc1ccccc1)N[C@H]1CCc2ccccc2N(CC(=O)O)C1=O [Benazepril],1.01
2,Cc1[nH]c2ccccc2c1CCNC(=O)c1cccs1 [N-[2-(2-methyl-1H-indol-3-yl)ethyl]thiophene-2-carboxamide],1.11
3,CNC(=O)[C@H](Cc1ccccc1)NC(=O)[C@H](CC(C)C)[C@H](CSc1cccs1)C(=O)NO [Batimastat],1.08
4,Cc1cnc(Nc2ccc(N3CCN(C)CC3)cc2)nc1Nc1cccc(S(=O)(=O)NC(C)(C)C)c1,0.779 ± 0.037
5,CCN(CC)CC#CCOC(=O)C(O)(c1ccccc1)C1CCCCC1 (stereo not drawn) [Oxybutynin],0.971
6,Cn1cnc(N)c2ncnc1-2 [3-Methyladenine],0.988
7,Cc1ccc(-n2nc(C)c(N=Nc3cccc(-c4cccc(C(=O)O)c4)c3O)c2O)cc1C [Eltrombopag],0.82
8,"CC(=O)O[C@H]1C(=O)[C@@]2(C)C([C@H](OC(=O)c3ccccc3)[C@]3(O)C[C@H](OC(=O)[C@H](O)[C@@H](NC(=O)c4ccccc4)c4ccccc4)C(C)=C1C3(C)C)[C@]1(OC(C)=O)CO[C@@H]1C[C@@H]2O (stereo partly drawn) [Taxol, Paclitaxel]",0.505
9,Clc1ccc(C(Cn2ccnc2)OCc2ccsc2Cl)c(Cl)c1 (stereo not drawn) [Tioconazole],0.993
10,CC(C)C1CCC(C(=O)N[C@H](Cc2ccccc2)C(=O)O)CC1 (stereo partly drawn) [Nateglinide],1.06
11,"Nc1ncn([C@@H]2O[C@H](CO)[C@@H](O)[C@H]2O)c(=O)n1 [5-azacytidine, Azacitidine]",0.758 ± 0.04
12,CCC[C@@H]1C[C@@H](C(=O)N[C@H](C(C)Cl)[C@H]2O[C@H](SC)[C@H](O)[C@@H](O)[C@H]2O)N(C)C1 (stereo partly drawn) [Clindamycin HCl],0.865 and 1.15
13,O=C1Nc2ccc(I)cc2/C1=C/c1cc(Br)c(O)c(Br)c1,1.02
14,C=C1C(=O)O[C@@H]2/C=C(\C)CC/C=C(\C)CC[C@@H]12 [Costunolide],1.1
15,Cc1ccc(S(=O)(=O)c2ccc([N+](=O)[O-])o2)cc1,0.415
16,C#Cc1cccc(Nc2ncnc3cc(OCCOC)c(OCCO)cc23)c1,0.823
17,CCN1CCC[C@H]1CNC(=O)c1cc(S(N)(=O)=O)ccc1OC [Levosulpiride],0.964
18,O=C(NC(Cc1cc(O)nc2ccccc12)C(=O)O)c1ccc(Cl)cc1 (stereo not drawn) [Rebamipide],1.02
19,Cc1ccc(S(=O)(=O)/C=C/C#N)cc1,0.854
20,CC1CNc2c(cccc2S(=O)(=O)N[C@@H](CCCN=C(N)N)C(=O)N2CC[C@@H](C)C[C@@H]2C(=O)O)C1 (stereo partly drawn) [Argatroban],1.09
21,COCC(=O)NC/C=C/c1ccc2ncnc(Nc3ccc(Oc4ccc(C)nc4)c(C)c3)c2c1,1.06
22,Cc1[nH]c(/C=C2\C(=O)Nc3ccc(S(=O)(=O)Cc4c(Cl)cccc4Cl)cc32)c(C)c1C(=O)N1CCC[C@@H]1CN1CCCC1,0.404
23,C[C@H](CCC(=O)O)[C@H]1CC[C@H]2[C@@H]3C[C@H](O)[C@@H]4C[C@H](O)CC[C@]4(C)[C@H]3CC[C@]12C [Hyodeoxycholic acid (HDCA)],0.901
24,CCOC(=O)C1=C(C)N=C(C)/C(=C(/O)OCC)C1c1ccccc1/C=C/C(=O)OC(C)(C)C (stereo not drawn) [Lacidipine],1.08
25,CC(C)C[C@@H](C=O)NC(=O)[C@H](CC(C)C)NC(=O)[C@H](CC(C)C)NC(=O)OCc1ccccc1,0.302

row,SMILES,GFP-
1,NC1(c2ccc(-c3nc4ccn5c(O)nnc5c4cc3-c3ccccc3)cc2)CCC1,0.82
2,Cc1ccc(F)c(NC(=O)Nc2ccc(-c3cccc4[nH]nc(N)c34)cc2)c1 [Linifanib],0.965
3,"C[N+](C)(C)CC(O)CC(=O)O (stereo not drawn) [Carnitine Hydrochloride, Carnitine (dl) Hydrochloride]",1.1
4,CN1CCN(c2c(F)cc3c(=O)c(C(=O)O)cn4c3c2OCN4C)CC1 [Marbofloxacin],1.07
5,Oc1ccc(-c2nc(-c3ccc(F)cc3)c(-c3ccncc3)[nH]2)cc1,1.02
6,O=C1C(Cl)=C(N2CCOCC2)C(=O)N1c1ccc(Cl)c(Cl)c1,1.05
7,Cc1ccc(Nc2nccc(N(C)c3ccc4c(C)n(C)nc4c3)n2)cc1S(N)(=O)=O [Pazopanib],0.999 and 1.07
8,COc1ccc(-c2nc(N3CCOCC3)c3sc(CN(C)c4ncc(C(=O)NO)cn4)cc3n2)cn1 [Fimepinostat],0.491 ± 0.025
9,COc1cc([C@@H]2c3cc4c(cc3[C@@H](O[C@@H]3O[C@@H]5CO[C@@H](C)O[C@H]5[C@H](O)[C@H]3O)[C@H]3COC(=O)[C@H]23)OCO4)cc(OC)c1O [Etoposide],0.985
10,O=C(Nc1ccccc1-c1cn2c(CN3CCNCC3)csc2n1)c1cnc2ccccc2n1,0.752 and 0.432
11,Cc1ccccc1N1C(=O)c2cc(S(N)(=O)=O)c(Cl)cc2NC1C (stereo not drawn) [Metolazone],0.905
12,Nc1ccccc1NC(=O)c1ccc(CNc2nccc(-c3cccnc3)n2)cc1 [Mocetinostat],0.436 ± 0.22
13,COC[C@H](NC(=O)c1cnc(C)s1)C(=O)N[C@@H](COC)C(=O)N[C@@H](Cc1ccccc1)C(=O)C1(C)CO1 (stereo partly drawn) [Oprozomib],0.381
14,CCOC(=O)c1ccc(C#Cc2ccc3c(c2)C(C)(C)CCS3)nc1 [Tazarotene],1.05
15,"Cc1ccc(NC(=O)c2ccc(CN3CCN(C)CC3)cc2)cc1Nc1nccc(-c2cccnc2)n1 [Imatinib, Imatinib Mesylate]",1.04 and 0.966
16,COc1ccc(-c2ccc3ncc4c(c3c2)n(-c2ccc(N3CCNCC3)c(C(F)(F)F)c2)c(=O)n4C)cn1,0.4
17,COc1ccc(CCc2nc3cc(-c4c(C)noc4C)ccc3n2C[C@H](C)N2CCOCC2)cc1Cl,0.854 ± 0.4
18,Cn1cc(C2=C(c3ccc(Cl)cc3Cl)C(=O)NC2=O)c2ccccc21,0.845
19,NCC(=O)Nc1ccc(-n2nc(C(F)(F)F)cc2-c2ccc3c(ccc4ccccc43)c2)cc1,1.1
20,Cc1c(-c2ccccc2)oc2c(C(=O)OCCN3CCCCC3)cccc2c1=O [Flavoxate],1.1
21,COc1cc2nccc(Oc3ccc(NC(=O)Nc4ccc(F)cc4F)c(F)c3)c2cc1OC,0.466
22,C[C@]12CC[C@H](O)CC1=CCC1C2CC[C@]2(C)C(n3cnc4ccccc43)=CCC12 (stereo partly drawn) [Galeterone],1.11
23,CC(C)C[C@H](NC(=O)[C@H](Cc1ccccc1)NC(=O)c1cnccn1)B(O)O [Bortezomib],0.294
